PLK1 PBD inh – qHTS for Inhibitors of PLK1-PDB (polo-like kinase 1 - polo-box domain): Primary Screen; AID 720504, 2013; Potency, µM, for inactives: max response, negative = inhibition, actives largely listed as inhibitors; hit rate 2.8% among 360,000; Serine/threonine-protein kinase PLK1 (Homo sapiens), P53350; Plk1 PBD binding of FITC phosphopeptide, fluorescence polarization; note: series mostly up to about 57 µM; % is set by controls: 0 for no effect and ±100 for the full control effect; nearly all actives have a fitted effect of over 65% in size
Target sequence (P53350 whole entry, looked up, the tested form may be a part): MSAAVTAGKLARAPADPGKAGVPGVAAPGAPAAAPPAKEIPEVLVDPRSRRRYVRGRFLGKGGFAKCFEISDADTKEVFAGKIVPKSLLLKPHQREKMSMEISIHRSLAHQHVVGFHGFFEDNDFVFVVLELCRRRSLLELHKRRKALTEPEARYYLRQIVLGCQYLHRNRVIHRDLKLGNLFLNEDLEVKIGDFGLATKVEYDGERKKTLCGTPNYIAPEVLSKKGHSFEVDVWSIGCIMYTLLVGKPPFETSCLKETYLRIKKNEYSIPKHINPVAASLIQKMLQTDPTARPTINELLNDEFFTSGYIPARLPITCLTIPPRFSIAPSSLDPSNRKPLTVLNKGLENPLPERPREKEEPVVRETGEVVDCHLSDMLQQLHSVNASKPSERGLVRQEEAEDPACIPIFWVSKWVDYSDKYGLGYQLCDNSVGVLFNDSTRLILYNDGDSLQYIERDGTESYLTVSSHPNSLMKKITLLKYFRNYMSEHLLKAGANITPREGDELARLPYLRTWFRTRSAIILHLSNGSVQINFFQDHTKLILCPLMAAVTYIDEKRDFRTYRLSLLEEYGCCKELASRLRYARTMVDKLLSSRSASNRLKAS
JMJD2A Tudor inh – qHTS Assay for Inhibitors of JMJD2A-Tudor Domain; Lysine-specific demethylase 4A (Homo sapiens), O75164; AlphaScreen JMJD2A-Tudor / H3K4me3 peptide binding; Potency, µM (top dose mostly 114 µM), inactives show at the highest dose activity change, negative = inhibition, actives largely listed as inhibitors; hit rate 4.4% among 390,000; note: % is set by controls: 0 for no effect and ±100 for the full control effect; nearly all actives have a fitted effect of over 50% in size
HP1b chromo inh – HTS for Inhibitors of HP1-beta Chromodomain Interactions with Methylated Histone Tails; Chromobox protein homolog 1 (Homo sapiens), P83916; AlphaScreen HP1-beta / biotin-H3K9me3 peptide binding; Potency, µM (series often up to 114 µM), for the others: at the highest dose activity change, negative = inhibition, usual class: inhibitors; hit rate 0.56% among 390,000; AID 540317, 2011; note: nearly all actives have a fitted effect of over 70% in size
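AlphaScreen: HP1-beta (50 nM) preformed 30 min with biotin-H3(1-18)K9me3 peptide (50 nM) in PBS pH 7.4, 0.01% Tween-20. Compound added for 30 min at RT, then streptavidin donor/nickel chelate acceptor beads (10 ug/mL) for 30 min.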
BAZ2B block – qHTS Assay for Inhibitors of BAZ2B | Potency, µM (doses to about 114 µM), for inactives: top-dose activity change, negative = inhibition, hits mostly inhibitors | Bromodomain adjacent to zinc finger domain protein 2B (Homo sapiens), Q9UIF8 | hit rate 4.4% among 360,000 | AlphaScreen BAZ2B-H3K14Ac peptide displacement; note: % is set by controls: 0 for no effect and ±100 for the full control effect; nearly all actives have a fitted effect of over 60% in size
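Compounds, titrated to a top concentration of 110 uM, were incubated 30 min at room temperature with preformed BAZ2B/acetyl-K14 H3 peptide complex (50 nM each). Proximity signal was measured by AlphaScreen after 20 min with beads.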
G9a inh – qHTS Assay for Inhibitors of Histone Lysine Methyltransferase G9a; Histone-lysine N-methyltransferase EHMT2 (Homo sapiens), Q96KQ7; G9a H3K9 monomethylation, AlphaScreen, 2 h; Potency, µM (doses to about 102 µM), inactives show at the highest dose activity, negative = inhibition, most hits filed as inhibitors; hit rate 8.8% among 350,000; AID 504332, 2011; note: % is set by controls: 0 for no effect and ±100 for the full control effect; nearly all actives have a fitted effect of over 75% in size
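G9a (20 nM) was preincubated 15 min with compound, then reacted 2 h at room temperature with 500 nM biotin-H3K9 peptide and 20 µM SAM. Monomethyl-H3K9 detected by AlphaScreen using anti-H3K9me1 antibody.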
Sfp inh – qHTS Assay for Inhibitors of Bacillus subtilis Sfp phosphopantetheinyl transferase (PPTase). Biochemical Sfp PPTase activity, qHTS. Potency, µM, without a hit: largest response in the series, negative = inhibition, hits mostly inhibitors. AID 1490, 2009. hit rate 3.5% among 310,000. 4'-phosphopantetheinyl transferase ffp (Bacillus subtilis), Q9F4F7;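 note: the enzyme is Sfp with the accession as filed and its product quenches rhodamine fluorescence; 0% = enzyme reaction without inhibitor and -100% = no enzyme wells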
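With Hepes-Na pH 7.6 buffer containing 10 mM MgCl2, Sfp (15 nM) modified BHQ-2-YbbR (12.5 uM) using rhodamine-CoA (5 uM). Two reads 30 minutes apart at 525/598 nm yielded each well's rate.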
* hit, by the source's call; ? = inconclusive; nt = no result given; [ ] = remark or other dose. Shown are actives, neighbours in structure and some others; about 12% of the full set was active somewhere. Calls come from the whole dose curve; as a rule, active = well fitted curve in the direction sought with a large enough effect; inconclusive = small, poorly fitted or top-dose-only effect, or another doubt; inactive = no such curve, though single readings can be large; an effect the other way counts as inactive or inconclusive. Potency is the fitted concentration of half-maximal effect.

SMILES	PLK1 PBD inh	JMJD2A Tudor inh	HP1b chromo inh	BAZ2B block	G9a inh	Sfp inh
CCOC(=O)CSc1[nH]c(=O)cc(C)c1C#N	-9%	-18%	69%	-24%	-1%[59 µM]	2%
CCN1CCc2c(C#N)c(N3CCCCC3)nc(NCc3ccccc3)c2C1	-4%	?	-20%	56µM*	?	-8%
C=CCn1c(CCCOc2ccc(Cl)cc2Cl)nnc1SCC(=O)Nc1nccs1	-7%	-20%	42%	-17%	40µM*	14%
O=C(c1ccc2c3c(cccc13)CC2)C1CCCN(C(=O)c2ccc(=O)[nH]c2)C1 (stereo not given)	-22%	?	-20%	?	nt	50µM*
CCOC(=O)N1CCc2c(sc3c2c(=O)n(CCc2ccccc2)c(=O)n3CC(=O)Nc2ccccc2C)C1	nt	-16%	31%	-2%	8%[59 µM]	nt
COc1cccc(CN(C(=O)c2ccco2)C2CCS(=O)(=O)C2)c1 (stereo not given)	-15%	-6%	26%	1%	nt	3%
CC1CC(C)CN(C(=O)c2ccc(-c3ccc([N+](=O)[O-])cc3)o2)C1 (stereo not given)	-23%	45µM*	?	35µM*	11µM*	nt
CN1CCCN(S(=O)(=O)c2cccc(C#N)c2)CC1	-6%	-8%	48%	-19%	56µM*	-9%
OC(CNCCc1ccc(Cl)cc1)COCc1ccco1 (stereo not given)	-5%	7.1µM*	?	?	22µM*	-27%
CC1(C)CC(=O)c2sc(NC(=O)C(C)(C)C)nc2C1	-20%	-1%	27%	0%	nt	4%
O=C(N/N=C\C=C\c1ccco1)c1cc(-c2ccc3ccccc3c2)n[nH]1	-24%	-34%	6%	3%	32µM*	2%
COc1ccc(C2=NN(C(=O)CSc3nnc(C)n3C)C(c3ccco3)C2)cc1 (stereo not given)	-5%	-21%	25%	-5%	50µM*	-2%
O=C(COc1cccc(Cl)c1)NNC(=S)Nc1ccccc1	24µM*	-29%[57.1 µM]	?	9%	7.1µM*	-4%
COC(CNC(=O)c1ccc2c(c1)nc(C)n2-c1cccc(C)c1)OC	30µM*	?	13%	-12%	9%	22%
COc1cccc(/C=N/N2CCN(C3c4ccccc4-c4ccccc43)CC2)c1O	2%	?	9%	-37%	35µM*	7%
Cc1cccc(N2C(=O)/C(=C\c3ccc(OC(F)F)cc3)c3ccccc3C2=O)c1	2.4µM*	?	-20%	?	-14%[59 µM]	?
Cc1oc(/N=C/c2ccccc2)c(C#N)c1C	-12%	-7%	-2%	-31%	?	6%
CCCCn1c(-c2sccc2C)n[nH]c1=S	-16%	4.5µM*	?	-18%	7.9µM*	-25%
C/C(CC1CC(C)(C)OC1=O)=N\NC(N)=S (stereo not given)	-15%	7.1µM*	7%	?	32µM*	35µM*
CSc1ccc(CCNC(=O)Cn2ncc3c(=O)oc4ccc(C)cc4c32)cc1	nt	-9%	33%	-10%	-1%[59 µM]	nt
CCc1ccc(N2CC(C(=O)OCC(=O)NNC(=O)c3ccccc3)CC2=O)cc1 (stereo not given)	-4%	-16%	36%	8%	26%	nt
N#Cc1cccc(NC(=O)Cn2c3[n+](c4ccc(C(F)(F)F)cc42)CCCCC3)c1	-7%	-15%	1%	2%	8.9µM*	-1%

Compound activity deposited in PubChem BioAssay by National Center for Advancing Translational Sciences (NCATS).
